The record followed here is ChEMBL document CHEMBL3988442, “University of Dundee, Small-Polar-MMV Screening Library” (2021).

Holding throughout (parameters): scale not given: direction of the effect not stated beside the values
Assay [1] addresses Protein translocase subunit SecA (Escherichia coli (strain K12)) (UniProt P10408). Nature of the assay: Assay to Identify E. coli SecA ATPase Inhibitors. The note with it: 30 µM. It is filed as functional.
For assay [2], the target named is T1, Ubiquitin-activating enzyme e1, putative (Leishmania donovani (strain BPK282A1)) (UniProt E9BSI1).
T1 sequence (whole entry): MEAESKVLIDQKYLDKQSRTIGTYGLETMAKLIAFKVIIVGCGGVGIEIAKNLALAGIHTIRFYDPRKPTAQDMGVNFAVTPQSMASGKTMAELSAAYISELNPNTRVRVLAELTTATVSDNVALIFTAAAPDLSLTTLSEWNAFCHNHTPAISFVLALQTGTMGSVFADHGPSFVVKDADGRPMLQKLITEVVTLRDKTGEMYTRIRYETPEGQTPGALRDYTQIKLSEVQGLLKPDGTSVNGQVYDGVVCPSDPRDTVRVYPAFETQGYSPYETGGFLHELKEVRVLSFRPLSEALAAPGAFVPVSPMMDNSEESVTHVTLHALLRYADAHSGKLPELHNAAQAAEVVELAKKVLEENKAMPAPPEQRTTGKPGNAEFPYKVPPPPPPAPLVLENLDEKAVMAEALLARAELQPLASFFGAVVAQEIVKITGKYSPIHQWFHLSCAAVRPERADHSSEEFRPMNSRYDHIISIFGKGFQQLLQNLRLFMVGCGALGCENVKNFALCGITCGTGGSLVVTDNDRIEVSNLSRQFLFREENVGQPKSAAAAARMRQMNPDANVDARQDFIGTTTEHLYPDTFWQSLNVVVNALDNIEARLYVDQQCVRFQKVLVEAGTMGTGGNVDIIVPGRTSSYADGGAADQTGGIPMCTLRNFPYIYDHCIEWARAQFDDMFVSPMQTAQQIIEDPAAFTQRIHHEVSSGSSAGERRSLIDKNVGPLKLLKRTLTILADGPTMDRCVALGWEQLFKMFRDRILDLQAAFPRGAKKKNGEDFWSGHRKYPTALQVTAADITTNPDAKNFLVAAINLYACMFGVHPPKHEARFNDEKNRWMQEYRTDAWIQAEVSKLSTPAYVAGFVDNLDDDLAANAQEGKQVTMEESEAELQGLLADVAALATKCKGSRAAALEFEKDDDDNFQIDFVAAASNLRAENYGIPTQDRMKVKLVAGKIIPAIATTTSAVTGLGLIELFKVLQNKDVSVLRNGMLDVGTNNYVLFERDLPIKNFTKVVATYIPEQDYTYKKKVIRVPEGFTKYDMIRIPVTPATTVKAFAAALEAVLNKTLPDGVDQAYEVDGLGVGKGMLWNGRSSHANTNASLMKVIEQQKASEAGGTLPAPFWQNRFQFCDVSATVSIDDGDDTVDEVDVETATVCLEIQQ
Nature of the assay: Leishmania donovani Ubiquitin Activating Enzyme (LdE1). In kind it is functional. The note with it: 30 µM.

Assay [3] concerns the target AMP-activated protein kinase, AMPK (Homo sapiens) (UniProt P54646+O43741+P54619+Q9UGJ0+Q9Y478+Q13131+Q9UGI9). Nature of the assay: AMP-dependent Kinase enzyme assay. An in vitro enzyme assay that detects ADP turnover that is directly proportional to AMPK activity. This uses naive AMPK that is activated during the assay with MK-8722. The note with it: 30 µM. It is filed as functional.

Assay [4] has as its target Sialic acid-binding Ig-like lectin 9 (Homo sapiens) (UniProt Q9Y336). Nature of the assay: Hs-Siglec9 ALPHAscreen SOP 20170721. The note with it: 10 µM.
A further assay relates to Trypanosoma cruzi. Nature of the assay: Trypanosoma cruzi phosphomannomutase and mannose-1-phosphate guanylyltransferase assay. It is filed as functional. The note with it: 10 µM.
Assay [5] addresses T2, Arginase-2, mitochondrial (Homo sapiens) (UniProt P78540).
T2 sequence (whole entry): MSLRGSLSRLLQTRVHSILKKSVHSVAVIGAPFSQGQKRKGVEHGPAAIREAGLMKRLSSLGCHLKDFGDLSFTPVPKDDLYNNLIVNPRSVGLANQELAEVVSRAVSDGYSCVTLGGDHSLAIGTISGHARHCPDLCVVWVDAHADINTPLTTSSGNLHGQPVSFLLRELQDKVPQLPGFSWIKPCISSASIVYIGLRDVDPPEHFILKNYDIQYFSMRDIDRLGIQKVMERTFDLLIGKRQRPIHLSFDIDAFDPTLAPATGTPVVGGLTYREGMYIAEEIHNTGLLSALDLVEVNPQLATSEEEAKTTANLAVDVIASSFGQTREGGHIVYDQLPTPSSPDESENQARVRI
Nature of the assay: in vitro enzyme assay to detect the production of urea directly proportional to the activity of Arginase II. Also: in the data most compounds retested in dose-response had high values. In kind it is functional. The note with it: 33.3 µM.

Assay [6] concerns the target T3, Proteasome subunit beta (Trypanosoma cruzi) (UniProt O96673).
T3 sequence (whole entry): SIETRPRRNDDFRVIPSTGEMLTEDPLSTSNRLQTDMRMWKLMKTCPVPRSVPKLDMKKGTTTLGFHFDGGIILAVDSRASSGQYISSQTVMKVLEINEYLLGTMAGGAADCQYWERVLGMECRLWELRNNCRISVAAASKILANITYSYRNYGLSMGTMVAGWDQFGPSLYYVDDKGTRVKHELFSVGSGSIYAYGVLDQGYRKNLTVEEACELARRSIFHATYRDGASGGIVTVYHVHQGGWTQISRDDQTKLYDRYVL
Nature of the assay: Trypanosoma cruzi proteasome chymotrypsin-like activity (TcProtChymo) assay. Also: in the data most compounds retested in dose-response had high values. The note with it: 9.37 µM. It is filed as functional.

Another assay is filed under the species Homo sapiens. Nature of the assay: To identify inhibition of the IFN signalling (Jak-Stat) pathway via expression of an eGFP reporter gene under the control of an IFN-stimulated response element (ISRE) containing MxA promoter. It is filed as functional. The note with it: 30 µM.
The target in assay [7] is T4, Tyrosyl-tRNA synthetase, putative (Trypanosoma cruzi (strain CL Brener)) (UniProt Q4DSP6).
T4 sequence (whole entry): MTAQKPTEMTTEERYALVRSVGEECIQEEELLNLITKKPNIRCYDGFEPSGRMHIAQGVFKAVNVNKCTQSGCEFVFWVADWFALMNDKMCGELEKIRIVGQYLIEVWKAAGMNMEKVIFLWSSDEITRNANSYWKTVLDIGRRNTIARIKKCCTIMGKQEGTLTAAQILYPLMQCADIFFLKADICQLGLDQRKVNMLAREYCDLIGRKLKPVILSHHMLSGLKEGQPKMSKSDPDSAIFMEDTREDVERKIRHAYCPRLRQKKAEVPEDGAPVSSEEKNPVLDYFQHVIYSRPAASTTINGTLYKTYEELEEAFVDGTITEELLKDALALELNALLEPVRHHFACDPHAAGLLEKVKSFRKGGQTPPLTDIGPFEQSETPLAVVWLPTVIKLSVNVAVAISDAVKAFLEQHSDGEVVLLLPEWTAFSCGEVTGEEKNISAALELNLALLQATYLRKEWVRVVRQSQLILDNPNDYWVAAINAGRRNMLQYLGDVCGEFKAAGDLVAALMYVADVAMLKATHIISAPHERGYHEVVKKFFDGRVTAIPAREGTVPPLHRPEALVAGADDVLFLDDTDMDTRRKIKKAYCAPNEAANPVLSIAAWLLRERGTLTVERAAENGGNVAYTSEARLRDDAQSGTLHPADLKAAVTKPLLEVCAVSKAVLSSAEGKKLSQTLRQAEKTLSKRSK
Nature of the assay: Trypanosoma cruzi tyrosyl tRNA synthetase (TcYRS) _High Tyrosine SOP. Also: in the data most compounds retested in dose-response had high values. In kind it is functional. The note with it: 30 µM.

Assay [8] deals with T4, Tyrosyl-tRNA synthetase, putative (Trypanosoma cruzi (strain CL Brener)). Nature of the assay: Trypanosoma cruzi tyrosyl tRNA synthetase (TcYRS) SOP. It is filed as functional. The note with it: 30 µM.
The target of assay [9] is Chromo domain-containing protein 1 (Saccharomyces cerevisiae (strain ATCC 204508 / S288c) (Baker's yeast)) (UniProt P32657). Description: ScCHD-1 Enzyme Inhibition Assay. Also: in the data most compounds retested in dose-response had high values. It is filed as functional. The note with it: 30 µM.
Chain of Chromo domain-containing protein 1 (Saccharomyces cerevisiae (strain ATCC 204508 / S288c) (Baker's yeast)) (P32657 whole entry, the tested form may be a part): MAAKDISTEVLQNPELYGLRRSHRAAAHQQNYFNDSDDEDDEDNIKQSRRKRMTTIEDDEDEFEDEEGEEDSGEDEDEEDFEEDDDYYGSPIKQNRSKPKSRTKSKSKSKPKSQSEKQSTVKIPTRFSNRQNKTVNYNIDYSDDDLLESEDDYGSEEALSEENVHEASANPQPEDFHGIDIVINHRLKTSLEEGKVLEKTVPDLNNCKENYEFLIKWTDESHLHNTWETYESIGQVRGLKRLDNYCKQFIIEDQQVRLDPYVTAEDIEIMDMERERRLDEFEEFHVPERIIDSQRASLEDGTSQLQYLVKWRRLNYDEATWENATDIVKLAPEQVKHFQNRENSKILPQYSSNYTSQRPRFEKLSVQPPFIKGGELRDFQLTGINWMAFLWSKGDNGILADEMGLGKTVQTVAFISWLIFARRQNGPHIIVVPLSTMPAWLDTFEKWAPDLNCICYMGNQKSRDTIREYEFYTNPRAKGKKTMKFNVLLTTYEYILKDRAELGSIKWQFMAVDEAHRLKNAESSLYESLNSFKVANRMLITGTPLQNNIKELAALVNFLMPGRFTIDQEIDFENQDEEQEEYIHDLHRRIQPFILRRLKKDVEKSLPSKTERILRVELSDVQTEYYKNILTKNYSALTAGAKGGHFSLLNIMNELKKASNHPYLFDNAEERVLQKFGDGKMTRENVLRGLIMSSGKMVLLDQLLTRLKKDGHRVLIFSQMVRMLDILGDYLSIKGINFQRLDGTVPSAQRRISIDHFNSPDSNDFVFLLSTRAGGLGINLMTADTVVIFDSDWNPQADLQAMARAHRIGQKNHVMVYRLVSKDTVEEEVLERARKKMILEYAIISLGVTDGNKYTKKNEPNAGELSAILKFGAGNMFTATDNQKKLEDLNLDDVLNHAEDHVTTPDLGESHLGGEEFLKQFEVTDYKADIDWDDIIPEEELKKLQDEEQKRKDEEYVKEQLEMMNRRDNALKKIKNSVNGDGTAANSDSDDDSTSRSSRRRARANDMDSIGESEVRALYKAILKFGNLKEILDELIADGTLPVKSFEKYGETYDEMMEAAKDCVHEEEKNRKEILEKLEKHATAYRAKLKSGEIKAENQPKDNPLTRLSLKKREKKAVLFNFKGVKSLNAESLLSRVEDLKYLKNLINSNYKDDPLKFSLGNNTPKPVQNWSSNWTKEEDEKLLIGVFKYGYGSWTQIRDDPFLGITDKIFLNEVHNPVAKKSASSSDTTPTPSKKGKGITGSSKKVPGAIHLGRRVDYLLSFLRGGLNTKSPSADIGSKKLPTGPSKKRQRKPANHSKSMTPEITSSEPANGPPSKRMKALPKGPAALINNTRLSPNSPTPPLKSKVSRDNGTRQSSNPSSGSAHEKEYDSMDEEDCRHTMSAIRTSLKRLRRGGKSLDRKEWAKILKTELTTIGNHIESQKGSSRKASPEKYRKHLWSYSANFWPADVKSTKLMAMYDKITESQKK

For some of these results: Results with a measured potency or affinity are listed apart.

Chain of Sialic acid-binding Ig-like lectin 9 (Homo sapiens) (Q9Y336 whole entry): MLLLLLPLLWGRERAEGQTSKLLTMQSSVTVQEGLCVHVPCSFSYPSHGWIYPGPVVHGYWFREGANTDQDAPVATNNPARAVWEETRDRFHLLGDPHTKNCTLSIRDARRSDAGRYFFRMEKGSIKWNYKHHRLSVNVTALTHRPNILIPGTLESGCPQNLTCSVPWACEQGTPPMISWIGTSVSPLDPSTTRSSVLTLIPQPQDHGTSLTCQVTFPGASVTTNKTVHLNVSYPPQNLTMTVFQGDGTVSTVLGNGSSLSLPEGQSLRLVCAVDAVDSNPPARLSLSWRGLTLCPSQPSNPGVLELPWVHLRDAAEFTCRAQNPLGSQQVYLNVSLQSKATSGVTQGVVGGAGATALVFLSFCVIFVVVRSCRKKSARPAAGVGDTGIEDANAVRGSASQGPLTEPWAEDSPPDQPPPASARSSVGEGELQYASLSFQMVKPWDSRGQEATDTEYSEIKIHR
Chain of Protein translocase subunit SecA (Escherichia coli (strain K12)) (P10408 whole entry): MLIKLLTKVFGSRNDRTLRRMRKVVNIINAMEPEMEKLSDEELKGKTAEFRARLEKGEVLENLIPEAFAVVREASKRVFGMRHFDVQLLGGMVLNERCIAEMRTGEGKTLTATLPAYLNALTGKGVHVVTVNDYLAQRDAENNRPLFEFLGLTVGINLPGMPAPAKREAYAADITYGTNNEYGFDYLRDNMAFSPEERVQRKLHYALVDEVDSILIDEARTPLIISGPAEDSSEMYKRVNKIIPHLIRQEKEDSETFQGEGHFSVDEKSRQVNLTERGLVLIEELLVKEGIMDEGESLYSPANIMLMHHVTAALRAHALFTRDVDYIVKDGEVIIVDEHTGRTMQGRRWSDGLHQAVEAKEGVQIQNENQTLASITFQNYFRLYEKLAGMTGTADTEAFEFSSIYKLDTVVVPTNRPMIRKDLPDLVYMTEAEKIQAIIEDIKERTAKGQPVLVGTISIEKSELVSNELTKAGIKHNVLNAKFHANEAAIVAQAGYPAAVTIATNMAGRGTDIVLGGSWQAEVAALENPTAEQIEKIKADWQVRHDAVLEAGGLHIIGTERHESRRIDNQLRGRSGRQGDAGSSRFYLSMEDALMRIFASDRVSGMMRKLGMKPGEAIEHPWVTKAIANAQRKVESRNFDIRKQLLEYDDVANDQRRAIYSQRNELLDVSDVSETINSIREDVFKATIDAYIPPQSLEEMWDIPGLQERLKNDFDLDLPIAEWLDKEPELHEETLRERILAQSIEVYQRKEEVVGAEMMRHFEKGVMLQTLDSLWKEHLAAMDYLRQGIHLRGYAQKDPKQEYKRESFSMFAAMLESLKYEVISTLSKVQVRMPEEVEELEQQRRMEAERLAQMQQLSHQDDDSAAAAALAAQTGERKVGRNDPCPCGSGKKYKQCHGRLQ

For `Cc1nc(C2CCCN2CCCNS(C)(=O)=O)no1` (stereo unspecified), the Percent Effect in [1] was -3.7%; in assay [2] it was 15.8%; in [3] it was -4.74%; in [4] it was 1.41%; in the assay on Trypanosoma cruzi it was 7.14%; in [5], 4.98%. Moreover, the Percent Effect is 20.4% in [6]; -7.41% in the assay filed under Homo sapiens; 4.41% in assay [7]; 19.5% in [8]; -5.18% in assay [9].

Take `Cc1nc(CNCC2CCCN2c2cccnn2)no1` (stereo unspecified): the Percent Effect in assay [1] is -3.3%; in assay [2] it was -13%; in assay [3], -11.2%; in assay [4], -6.04%; in the assay on Trypanosoma cruzi, 8.32%; in assay [5], -6.53%. For the same compound, the Percent Effect in assay [6] was 15.6%; in the assay filed under Homo sapiens, -2.13%; in assay [7], 9.52%; in assay [8] it was 14.1%; in assay [9] it was -23.1%.

With `CCn1cc(NC(=O)NC2CCCc3c2cnn3CCO)cn1` (stereo unspecified), the Percent Effect is -1.35% in assay [1]; 5.33% in assay [2]; -2.07% in assay [3]; 4.11% in assay [4]; -1.07% in the assay with Trypanosoma cruzi; 1.56% in assay [5]. Further, the Percent Effect was 9.77% in assay [6]; 4.28% in the assay listed under Homo sapiens; 4.92% in assay [7]; 11.1% in assay [8]; -14.2% in [9].

In the case of `Cc1ccc(C(=O)NCCCNS(C)(=O)=O)c(=O)[nH]1`, the Percent Effect in [1] was -3.74%; in assay [2], 16.2%; in assay [3] it was -2.72%; in assay [4], 4.72%; with Trypanosoma cruzi, 2.54%; in assay [5], 5%. The Percent Effect was 22.4% in assay [6]; -1.74% in the assay listed under Homo sapiens; 10.9% in [7]; 18.3% in [8]; -7.91% in [9].

For `O=C(C1CCC1)N1CCN(c2snc3ccccc23)CC1`, the Percent Effect in assay [1] is -4.56%; in [2], 1.27%; in [3], 21%; in [4] it was -7.26%; with Trypanosoma cruzi, -0.718%; in assay [5], 9.25%. The Percent Effect in assay [6] is 5.83%; in the assay filed under Homo sapiens, 25.3%; in assay [7], -4.17%; in [8], -12.7%; in [9], -2%.

In the case of `Cn1ccnc1CN1CCC2(CC1)CN(CC1CC1)C(=O)CO2`, the Percent Effect in [1] is -1.66%; in assay [2], 0%; in assay [3], 7.96%; in [4] it was -0.145%; in the assay on Trypanosoma cruzi it was -0.296%; in assay [5], -1.94%. Further, the Percent Effect in assay [6] was 0.522%; in the assay filed under Homo sapiens, 12.5%; in assay [7], 4.23%; in assay [8], 8.97%; in [9], 90.8%.

Consider `Fc1ccc(CCN2CCC(c3nnc(-c4cccnc4)o3)CC2)cc1`, for which the Percent Effect in assay [1] was -1.2%; in [2], 1.35%; in assay [3], 6.27%; in assay [4], -6.66%; in the assay on Trypanosoma cruzi it was -0.988%; in assay [5] it was -5.8%. The Percent Effect was 18.9% in assay [6]; 19.1% in the assay filed under Homo sapiens; 3.23% in assay [7]; 9.09% in assay [8]; -14% in assay [9].

In the case of `CCC1CCCCN1C(=O)c1ccc2[nH]nnc2c1` (stereo unspecified), the Percent Effect in assay [1] was 0.483%; in assay [2] it was 0%; in [3], -3.81%; in [4], -0.908%; in the assay with Trypanosoma cruzi, -1.17%; in [5], 3.33%. Further, the Percent Effect in [6] is 19.5%; in the assay listed under Homo sapiens, 1.34%; in [7] it was 3.96%; in [8], -11%; in [9] it was -1.41%.

Regarding `Cc1nccc(C2CN(Cc3cc[nH]n3)CCO2)n1` (stereo unspecified), the Percent Effect was -1.51% in assay [1]; 1.35% in assay [2]; 9.42% in [3]; 3.04% in assay [4]; -1.98% with Trypanosoma cruzi; -1.16% in [5]. The Percent Effect in [6] is 4.84%; in the assay filed under Homo sapiens it was -10.9%; in [7] it was 0%; in [8], 3.9%; in [9], -12.4%.

On to `O=C(Cc1ccsc1)N1CCn2cc(CN3CCCC3)nc2C1`, for which the Percent Effect is -1.1% in assay [1]; 8.22% in assay [2]; -4.43% in [3]; 11.5% in assay [4]; 8.33% with Trypanosoma cruzi; -9.98% in assay [5]. Besides, the Percent Effect in assay [6] was 20.1%; in the assay filed under Homo sapiens, -16%; in assay [7], 14.6%; in assay [8], 23.5%; in assay [9], -4.19%.

Take `COc1ncccc1NC(=O)C1CC(=O)N(Cc2ccccn2)C1` (stereo unspecified): the Percent Effect in assay [1] is -1.71%; in assay [2] it was 10.5%; in [3], 4.85%; in [4] it was -1.28%; in the assay on Trypanosoma cruzi it was -4.97%; in assay [5], -2.37%. Moreover, the Percent Effect in assay [6] was 22.3%; in the assay listed under Homo sapiens it was -2.21%; in [7], 4.25%; in assay [8], 13%; in assay [9], -2.98%.
